Drawing on publication PMC9911399, “Two distinct binding modes provide the RNA-binding protein RbFox with extraordinary sequence specificity”, this text covers binding signal for 15 molecules.

Positions count from the first letter of the chain named. Whole data set: some 16,000 sequences, median “ka relative to ugcaugu” near 0.0091, cut for the highest 2% near 0.032. Shown is part of a subset that was picked to be rich in the highest values.

T1: RBFOX1 RRM (Homo sapiens, UniProt Q9NWB1 109-208)
T1 sequence: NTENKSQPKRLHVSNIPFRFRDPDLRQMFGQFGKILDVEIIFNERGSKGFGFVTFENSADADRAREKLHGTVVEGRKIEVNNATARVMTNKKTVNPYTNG

B1: UCAUGUU (DNA:RNA)
RNA: GGGAGACCGGAAUUCAGAUUGUCCUCAUGUUUUAAAUCCCGUCGUAGCCACCA
DNA 1: CAATCTGAATTCCGGTCTCCC
DNA 2: TGGTGGCTACGACGGGATT
B2: GCUGUUA (DNA:RNA)
RNA: B1 RNA with U25G, A27U, U28G, G29U, U31A
DNA 1: CAATCTGAATTCCGGTCTCCC
DNA 2: TGGTGGCTACGACGGGATT
B3: GGCGCCG (DNA:RNA)
RNA: GGGAGACCGGAAUUCAGAUUGUCCGGCGCCGUUAAAUCCCGUCGUAGCCACCA
DNA 1: CAATCTGAATTCCGGTCTCCC
DNA 2: TGGTGGCTACGACGGGATT
B4: GGAUAGU (DNA:RNA)
RNA: B1 RNA with U25G, C26G, G29A, U30G
DNA 1: CAATCTGAATTCCGGTCTCCC
DNA 2: TGGTGGCTACGACGGGATT
B5: CGGAUUG (DNA:RNA)
RNA: B3 RNA with G25C, C27G, G28A, C29U, C30U
DNA 1: CAATCTGAATTCCGGTCTCCC
DNA 2: TGGTGGCTACGACGGGATT
B6: GAAUUUG (DNA:RNA)
RNA: B1 RNA with U25G, C26A, G29U, U31G
DNA 1: CAATCTGAATTCCGGTCTCCC
DNA 2: TGGTGGCTACGACGGGATT
B7: GGGAUUG (DNA:RNA)
RNA: B3 RNA with C27G, G28A, C29U, C30U
DNA 1: CAATCTGAATTCCGGTCTCCC
DNA 2: TGGTGGCTACGACGGGATT
B8: GUCCGGA (DNA:RNA)
RNA: B3 RNA with G26U, G28C, C29G, C30G, G31A
DNA 1: CAATCTGAATTCCGGTCTCCC
DNA 2: TGGTGGCTACGACGGGATT
B9: CACCGGA (DNA:RNA)
RNA: B3 RNA with G25C, G26A, G28C, C29G, C30G, G31A
DNA 1: CAATCTGAATTCCGGTCTCCC
DNA 2: TGGTGGCTACGACGGGATT
B10: GGGAUAG (DNA:RNA)
RNA: B3 RNA with C27G, G28A, C29U, C30A
DNA 1: CAATCTGAATTCCGGTCTCCC
DNA 2: TGGTGGCTACGACGGGATT
B11: GGAUUUG (DNA:RNA)
RNA: B3 RNA with C27A, G28U, C29U, C30U
DNA 1: CAATCTGAATTCCGGTCTCCC
DNA 2: TGGTGGCTACGACGGGATT
B12: CGGAUAG (DNA:RNA)
RNA: B3 RNA with G25C, C27G, G28A, C29U, C30A
DNA 1: CAATCTGAATTCCGGTCTCCC
DNA 2: TGGTGGCTACGACGGGATT
B13: GUCGGGA (DNA:RNA)
RNA: B3 RNA with G26U, C29G, C30G, G31A
DNA 1: CAATCTGAATTCCGGTCTCCC
DNA 2: TGGTGGCTACGACGGGATT
B14: GUCGGAU (DNA:RNA)
RNA: B3 RNA with G26U, C29G, C30A, G31U
DNA 1: CAATCTGAATTCCGGTCTCCC
DNA 2: TGGTGGCTACGACGGGATT
B15: GGGGGGA (DNA:RNA)
RNA: B3 RNA with C27G, C29G, C30G, G31A
DNA 1: CAATCTGAATTCCGGTCTCCC
DNA 2: TGGTGGCTACGACGGGATT

This assay concerns the target T1, RBFOX1 RRM. Briefly: EMSA; HiTS-Eq, 1 nM pool, 10 min; buffer printed only for the single-RNA assays: 10 mM Tris pH 7.5, 150 mM NaCl, 3.4 mM EDTA, 0.001% NP-40, 30 C. Particulars: tags: His6 N-terminal (pET28a); label: 5' 32P. In short, it runs like this: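 These values rest on relative association constants, computed from read-count changes of each RNA species versus the control reaction and normalised to the cognate motif. Reads came from free RNA recovered by 8% native PAGE after purified RbFox RRM (wild type or mutant) at increasing concentrations was equilibrated for 10 min in 50 µL with 1 nM of a 5′-radiolabelled pool with 7 randomized nucleotides and DNA-annealed flanks.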
Background: Mobility shift assays separate free from complexed probe on a gel.
B1: the binding signal is 0.0106 KA relative to UGCAUGU. The value for B2 was 0.0113 KA relative to UGCAUGU. On to B3, for which the binding signal is 0.00841 KA relative to UGCAUGU. Take B4: the binding signal is 0.0169 KA relative to UGCAUGU. B5: the binding signal was 0.0329 KA relative to UGCAUGU. In the case of B6, the binding signal is 0.0172 KA relative to UGCAUGU.

With B7, the binding signal is 0.0593 KA relative to UGCAUGU.

As for B8, the binding signal is 0.00347 KA relative to UGCAUGU.

In the case of B9, the binding signal is 0.00389 KA relative to UGCAUGU. Consider B10, for which the binding signal is 0.0337 KA relative to UGCAUGU.

As to B11, the binding signal was 0.034 KA relative to UGCAUGU. The value for B12 was 0.0228 KA relative to UGCAUGU; that for B13 was 0.0117 KA relative to UGCAUGU; that for B14 was 0.00831 KA relative to UGCAUGU. Take B15: the binding signal was 0.0226 KA relative to UGCAUGU.
